BCR signal inh: qHTS Assay to Find Inhibitors of Chronic Active B-Cell Receptor Signaling | ABC-DLBCL IkBa-CBG/CBR reporter, luminescence ratio, 4 h | Potency, µM (series often up to 46.1 µM), without a hit: at the highest dose activity change, negative = inhibition, hits mostly inhibitors | AID 493014, 2011 | 0.05% of 340,000 active; active = well fitted inhibition curve with a large enough effect in the signal ratio, with a control signal flat, not every such curve was filed as active; inconclusive = small, poorly fitted or top-dose-only effect, or effect the other way, or a change in a side signal; the % refers to the signal ratio;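 note: potency is the fitted concentration of half-maximal effect; plate controls were basal doxycycline-induced cells for no effect and cells given 10 µM MG132 for full effect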
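TMD8 ABC-DLBCL cells carrying doxycycline-inducible green luciferase fused to IkappaBalpha plus unfused red luciferase were exposed to compounds (up to 46 uM) for 4 hrs at 37C. Activity came from the overlap-corrected green/red luminescence ratio.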
IL1B secr inh: qHTS for Inhibitors of Inflammasome Signaling: IL-1-beta AlphaLISA Primary Screen; 4.7% of 360,000 active; activity change, % at 57.5 µM; THP-1 LPS/ATP IL-1B secretion, AlphaLISA, 16 h; stronger effect = lower value; in the data active = activity change below about -50%; inconclusive = mostly about -30% to -49%; note: % is set by controls: 0 for no effect and ±100 for the full control effect
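THP-1 cells pretreated 1 hr with compounds (up to 57.5 uM final), then stimulated with LPS (250 ng/mL final) plus ATP (1.25 mM final); secreted IL-1B measured by AlphaLISA after 16 hr, decreased signal indicating inhibition.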
SW480 rereplic: A quantitative high throughput screen for small molecules that induce DNA re-replication in SW480 colon adenocarcinoma cells. SW480 DNA re-replication, Hoechst DNA content imaging, 48 h. 1.8% of 340,000 active. Potency, µM (series often up to 46.1 µM), without a hit: at the highest dose re-replication activation, usual class: activators; note: potency is the fitted concentration of half-maximal effect; % of control where 0% means no effect; nearly all actives have a fitted effect of over 55% in size
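Readout is total intensity of Hoechst-stained nuclei, excited at 405 nm and collected at 500-530 nm. Compound treatment lasted 48 hr at 37 C in 5% CO2 before staining.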
DT40 TDP1 CPT: qHTS for Inhibitors of human tyrosyl-DNA phosphodiesterase 1 (TDP1): qHTS in cells in presence of CPT. 12% of 420,000 active. Potency, µM (highest dose often 46.2 µM), inactives show top-dose activity change, negative = growth inhibition, most hits filed as inhibitors. chicken DT40 Tdp1-/-;hTDP1 cells + 20 nM CPT, ATP luminescence, 48 h; note: potency is the fitted concentration of half-maximal effect; % is set by controls: 0 for no effect and ±100 for the full control effect; nearly all actives have a fitted effect of over 55% in size
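Cell growth measured by CellTiter-Glo luminescence after a minimum 48 h, 37 C compound exposure with 20 nM CPT in Tdp1-knockout DT40 cells stably expressing hTDP1, seeded 400/well; qHTS titration format.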
MCF10A rereplic: A quantitative high throughput screen for small molecules that induce DNA re-replication in MCF 10a normal breast cells. MCF 10A DNA re-replication, Hoechst nuclear intensity, 48 h. Potency, µM (top dose mostly 46.1 µM), for inactives: top-dose activity, positive = re-replication, usual class: activators. 2.9% of 350,000 active. AID 624296, 2012; note: potency is the fitted concentration of half-maximal effect; % of control where 0% means no effect; nearly all actives have a fitted effect of over 50% in size
DT40 TDP1 no CPT: qHTS for Inhibitors of human tyrosyl-DNA phosphodiesterase 1 (TDP1): qHTS in cells in absence of CPT; DT40 Tdp1-/- hTDP1 cells, no CPT, ATP luminescence, 48 h; Potency, µM (doses to about 46.2 µM), for the others: at the top dose activity change, negative = growth inhibition, hits mostly inhibitors; 15% of 420,000 active; note: potency is the fitted concentration of half-maximal effect; % is set by controls: 0 for no effect and ±100 for the full control effect; nearly all actives have a fitted effect of over 55% in size
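Compound effects on proliferation are scored in DT40 Tdp1-/-;hTDP1 cells in the absence of CPT. ATP levels (CellTiter-Glo luminescence) are recorded after a ≥48 hr, 37 °C incubation.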
* = called active by the depositor; [ ] = another dose, or the depositor's remark. Rows were chosen to be rich in hits. Some 19% of all compounds tested hit in one or more screens of this group. Unless noted, calls come from the whole dose curve; as a rule, active = well fitted curve in the direction sought with a large enough effect; inconclusive = small, poorly fitted or top-dose-only effect, or another doubt; inactive = no such curve, though single readings can be large; an effect the other way counts as inactive or inconclusive.

`Cc1cc(Oc2nc3c(C)cccn3c(=O)c2/C=C(\C#N)S(=O)(=O)c2ccccc2)ccc1Cl` gave BCR signal inh inconclusive, IL1B secr inh 6, SW480 rereplic -12%, DT40 TDP1 CPT 13µM*, MCF10A rereplic inconclusive and DT40 TDP1 no CPT inconclusive.
Screening CC(C)=CCN1CCN(Cc2c[nH]c3ccccc23)CC1CCO (configuration not stated) returned BCR signal inh -4%, IL1B secr inh 3, SW480 rereplic 4%, DT40 TDP1 CPT inconclusive, MCF10A rereplic 1% and DT40 TDP1 no CPT inconclusive.
Screening COc1ccccc1N(C)S(=O)(=O)c1ccc(C(=O)N(C)Cc2cccc(F)c2)cc1 returned IL1B secr inh 0, DT40 TDP1 CPT 16µM* and DT40 TDP1 no CPT 16µM*.
Screening CC(C(=O)NC(=O)NC1CCCCC1)N1CCN(c2ccc(O)cc2)CC1 (configuration not stated) returned BCR signal inh inconclusive, IL1B secr inh -3, SW480 rereplic -5%, DT40 TDP1 CPT inconclusive, MCF10A rereplic 1% and DT40 TDP1 no CPT -26%.
For COc1cccc(CNC(=O)c2c3c(nc4ccccc24)C(=O)N(C2CCCCC2)C3)c1 the results were DT40 TDP1 CPT 13µM* and DT40 TDP1 no CPT 21µM*.
For CCC(=O)OC1C2CC3=C4CC(=O)OC(c5ccoc5)[C@]4(C)CCC3[C@@](C)(C2=O)C(CC(=O)OC)C1(C)C (some centres not stated) the results were DT40 TDP1 CPT -2% and DT40 TDP1 no CPT -2%.
Screening O=C(CN1C(=O)NC2(CCCc3ccccc32)C1=O)NCC(F)(F)F (configuration not stated) returned BCR signal inh -1%, IL1B secr inh -2, SW480 rereplic 1%, DT40 TDP1 CPT -8%, MCF10A rereplic -35% and DT40 TDP1 no CPT -9%.
For CC(C)CCc1noc(CN2CCN(CC(=O)NC(C)C)CC2)n1 the results were BCR signal inh -3%, IL1B secr inh 22, SW480 rereplic 29%, DT40 TDP1 CPT 26µM*, MCF10A rereplic -2% and DT40 TDP1 no CPT 26µM*.
`O=C(Nc1ccc2c(c1)OCCO2)C1CCCN1S(=O)(=O)c1cccc2cccnc12` (configuration not stated) gave BCR signal inh inconclusive, IL1B secr inh 10, SW480 rereplic 3%, DT40 TDP1 CPT 2%, MCF10A rereplic 0% and DT40 TDP1 no CPT -14%.
For Cc1ccccc1Nc1cc(C(=O)NC2CCC(C)CC2)c2ccccc2n1 (configuration not stated) the results were DT40 TDP1 CPT 16µM* and DT40 TDP1 no CPT 12µM*.
Screening CCN(CC)c1cc(C)c2cc(NC(=O)/C=C/c3ccc(C)cc3)ccc2n1 returned DT40 TDP1 CPT 5.8µM* and DT40 TDP1 no CPT 5.2µM*.
`Cc1cc2ccccn2c1C(=O)c1ccc(Cl)c([N+](=O)[O-])c1` gave BCR signal inh 7%, IL1B secr inh -75*, SW480 rereplic -18%, DT40 TDP1 CPT 21µM*, MCF10A rereplic 29% and DT40 TDP1 no CPT inconclusive.
For CN1CCc2c(sc(/N=C/c3c[nH]c4ccccc34)c2C#N)C1 the results were BCR signal inh inconclusive, IL1B secr inh -8, SW480 rereplic -12%, DT40 TDP1 CPT inconclusive, MCF10A rereplic inconclusive and DT40 TDP1 no CPT inconclusive.
COc1cc(O)c(C(CC(=O)N2CCN(c3ccccc3)CC2)c2ccc(N(C)C)cc2)c(OC)c1 (configuration not stated) was read as BCR signal inh -2%, IL1B secr inh -15, SW480 rereplic 7%, DT40 TDP1 CPT 23µM*, MCF10A rereplic 5% and DT40 TDP1 no CPT -20%.
`COc1cc(NC(=O)c2nnn(CC(=O)Nc3cc(C)ccc3C)c2N)cc(OC)c1` gave DT40 TDP1 CPT 0% and DT40 TDP1 no CPT -4%.
Screening CC(=O)c1ccc(OCC(=O)Nc2ccc3c(c2)OCO3)cc1 returned IL1B secr inh inconclusive, DT40 TDP1 CPT -10% and DT40 TDP1 no CPT inconclusive.
`COc1cc2c(=O)n(CCCC(=O)NCC3CCCO3)c(=O)n(CC(=O)c3ccc(F)cc3)c2cc1OC` (configuration not stated) gave BCR signal inh -11%, IL1B secr inh 12, SW480 rereplic -2%, DT40 TDP1 CPT -16%, MCF10A rereplic -2% and DT40 TDP1 no CPT -19%.
Screening CCCCCOC(=O)C1=C(C)NC(=O)NC1c1ccc2c(c1)OCO2 (configuration not stated) returned BCR signal inh 1%, IL1B secr inh -54*, SW480 rereplic 1%, DT40 TDP1 CPT -13%, MCF10A rereplic 11% and DT40 TDP1 no CPT -30%.
COc1ccc(NC(=O)CN2CCN(CC(=O)Nc3ccc(OC)cc3)CC2)cc1 was read as BCR signal inh 1%, IL1B secr inh -16, SW480 rereplic -24%, DT40 TDP1 CPT -13%, MCF10A rereplic -43%[9.22 µM] and DT40 TDP1 no CPT 0%.
`CCOC(=O)c1c(C)[nH]c(C(=O)COC(=O)c2ccc([N+](=O)[O-])o2)c1C` gave BCR signal inh inconclusive, IL1B secr inh 31, SW480 rereplic -2%, DT40 TDP1 CPT 16µM*, MCF10A rereplic 14% and DT40 TDP1 no CPT 26µM*.
Screening COC(=O)[C@]12CCCCC=C1N(Cc1ccc(Cl)cc1Cl)C(=O)[C@H](CC(=O)N1CCC(c3ccccc3)CC1)C2 returned IL1B secr inh -23, DT40 TDP1 CPT inconclusive and DT40 TDP1 no CPT inconclusive.
Cn1nc(C(C)(C)C)cc1C(=O)N1CCCCC1c1cc(C(=O)Nc2ccc3c(c2)OCO3)no1 (configuration not stated) was read as IL1B secr inh 18, DT40 TDP1 CPT 18µM* and DT40 TDP1 no CPT 4.6µM*.
Screening CCCCCCN1CC(C(=O)OCC)C(=O)C1=O (configuration not stated) returned BCR signal inh 7%, IL1B secr inh 0, SW480 rereplic -35%, DT40 TDP1 CPT -9%, MCF10A rereplic -4% and DT40 TDP1 no CPT -14%.
Screening CC1CCC(N2CCN(C(=O)c3ccccc3F)CC2)CC1 (configuration not stated) returned BCR signal inh 2%, IL1B secr inh 1, SW480 rereplic 8%, DT40 TDP1 CPT 20%, MCF10A rereplic 12% and DT40 TDP1 no CPT -3%.
For Cc1ccc(OCCN2C(=O)c3ccccc3C2=O)c(C)c1 the results were BCR signal inh 13%, IL1B secr inh 9, SW480 rereplic -3%, DT40 TDP1 CPT 25%, MCF10A rereplic -4% and DT40 TDP1 no CPT -8%.
For O=C(CSC1=NCCN1)NC(c1ccccc1)c1ccccc1 the results were BCR signal inh inconclusive, IL1B secr inh -105*, SW480 rereplic inconclusive, DT40 TDP1 CPT inconclusive, MCF10A rereplic inconclusive and DT40 TDP1 no CPT 21µM*.
`COc1ccc(NCc2cccn2-c2nnc(N3CCOCC3)s2)cc1OC` gave DT40 TDP1 CPT -20% and DT40 TDP1 no CPT inconclusive.
